Results filed as inconclusive are left out. The source made the active and inactive calls. Unless noted, the call rests on the fitted dose curve; in most records, active means well fitted curve in the direction sought with a large enough effect; inconclusive means small, poorly fitted or top-dose-only effect, or another doubt; inactive means no such curve, though single readings can be large; an effect the other way counts as inactive or inconclusive.
Tests used:
[1] = Viability counterscreen for antagonist of constitutive androstane receptor (CAR) against the NCATS DSHEA and TCM libraries (AID 1794837); settings: CAR reporter cell line viability counterscreen, qHTS; series mostly up to 40 µM;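 further: compound exposure lasted 24 h before viability reading; 0% is about no effect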
In short: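 Cell viability, CellTiter-Fluor, Ex/Em 405/540 nm, 1 h at 37C. HepG2-CYP2B6-hCAR, 2,500 cells/well; cpds + CITCO 48 uM final (antagonist mode), 24 h, 37C/5% CO2.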

[2] = HepG2 viability counterscreen (readout 2: ATP content) against the NCATS DSHEA and TCM libraries (AID 1794840); settings: ATP content luminescence; series mostly up to 27.3 µM;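 further: HepG2 cells exposed to substances for about 24 h; 0% is about no effect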
In short: (§1)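 1,000 HepG2 cells/well, 4 h attach; compounds ~24 h, 37C/5% CO2. Readout 1: GF-AFC 25 uM final, 30 min, fluorescence 380/510 nm. Readout 2: CellTiter-Glo, 30 min RT, luminescence.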

[3] = HepG2 viability counterscreen (readout 1: protease activity) against the NCATS DSHEA and TCM libraries (AID 1794841); settings: qHTS concentration series; series mostly up to 27.3 µM;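 further: cells exposed to compounds for about 24 h before the protease read; 0% is about no effect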
In short: as §1

[4] = target: Cytochrome P450 2D6 (Homo sapiens) (UniProt P10635); assay: qHTS for inhibitors of CYP2D6 against the NCATS DSHEA and TCM libraries (AID 1919972); settings: CYP2D6 enzymatic inhibition, luminescence qHTS; series mostly up to 34.1 µM; further: on the % scale 0 is the no-effect control and ±100 the full control effect
Chain of Cytochrome P450 2D6 (Homo sapiens) (P10635 whole entry, looked up): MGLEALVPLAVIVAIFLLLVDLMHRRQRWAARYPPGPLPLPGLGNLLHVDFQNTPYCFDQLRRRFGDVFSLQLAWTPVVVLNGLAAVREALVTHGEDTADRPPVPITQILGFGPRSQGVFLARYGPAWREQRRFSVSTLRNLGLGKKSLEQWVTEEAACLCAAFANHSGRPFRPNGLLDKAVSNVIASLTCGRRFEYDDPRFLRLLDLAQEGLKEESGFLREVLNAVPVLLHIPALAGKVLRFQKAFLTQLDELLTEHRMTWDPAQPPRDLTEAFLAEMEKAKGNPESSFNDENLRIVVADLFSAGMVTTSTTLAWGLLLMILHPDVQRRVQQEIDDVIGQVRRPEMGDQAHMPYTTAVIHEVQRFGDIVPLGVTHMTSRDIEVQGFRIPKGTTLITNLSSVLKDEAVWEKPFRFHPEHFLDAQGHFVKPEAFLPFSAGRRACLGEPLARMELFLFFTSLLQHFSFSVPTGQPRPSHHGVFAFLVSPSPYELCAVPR
In short: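 Luminescent P450-Glo read-out of CYP2D6 turnover of a luciferin substrate after NADPH-driven reaction of 30-45 min at room temperature. Compounds were first preincubated 15 min with enzyme at titrated concentrations; quinidine was the intraplate control.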

[5] = KB-3-1 P-gp reporter qHTS against the NCATS DSHEA and TCM libraries (AID 1919975); settings: KB-3-1 parental cells, CellTiter-Glo luminescence viability, 72 h; series mostly up to 26.1 µM; further: 0% is about no effect
In short: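 CellTiter-Glo luminescence viability readout; KB-3-1 parental cells, 500/well, attached ~4 h, then compound for ~72 h, 37C, 5% CO2. Bortezomib intraplate control.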

[6] = target: Cytochrome P450 1A2 (Homo sapiens) (UniProt P05177); assay: qHTS for inhibitors of CYPIA2 against the NCATS DSHEA and TCM libraries (AID 1919976); settings: recombinant CYP1A2 enzyme activity, luminescence; series mostly up to 37 µM;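 further: light from luciferin formed by CYP1A2 from a pro-luciferin substrate; on the % scale 0 is the no-effect control and ±100 the full control effect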
Chain of Cytochrome P450 1A2 (Homo sapiens) (P05177 whole entry, looked up): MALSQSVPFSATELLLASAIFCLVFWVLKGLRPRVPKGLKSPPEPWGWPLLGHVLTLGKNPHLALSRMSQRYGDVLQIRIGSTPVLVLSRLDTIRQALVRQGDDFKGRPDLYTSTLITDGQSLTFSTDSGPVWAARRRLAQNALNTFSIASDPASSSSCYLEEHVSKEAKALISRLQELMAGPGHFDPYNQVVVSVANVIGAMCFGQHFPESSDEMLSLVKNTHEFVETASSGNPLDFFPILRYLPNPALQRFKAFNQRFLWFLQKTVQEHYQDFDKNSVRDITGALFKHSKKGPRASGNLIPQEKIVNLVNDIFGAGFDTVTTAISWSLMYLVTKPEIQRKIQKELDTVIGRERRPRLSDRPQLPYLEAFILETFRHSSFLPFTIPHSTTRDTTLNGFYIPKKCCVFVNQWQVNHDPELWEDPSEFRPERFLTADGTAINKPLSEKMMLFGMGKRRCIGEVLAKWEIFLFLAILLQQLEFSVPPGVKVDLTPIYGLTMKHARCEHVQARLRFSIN
In short: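 CYP1A2 + luciferin substrate, 100 mM KPO4-type buffer; cmpd 15 min RT; 1x NADPH regen, 30-45 min RT dark; detection reagent 30 min RT; luminescence. Minus-enzyme wells as background; furafylline intraplate control.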

[7] = qHTS Counterscreen for compound interference against the NCATS DSHEA and TCM libraries (AID 1919978); settings: firefly luciferase detection reagent interference, luminescence;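 further: compounds preincubated with 1 µM D-luciferin or buffer before detection reagent; % of control where 0% means no effect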
In short: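 Luminescence counterscreen for detection-kit interference: compounds at 19.5 nM–39.8 uM final, 15 min RT with 1 uM D-luciferin or buffer only; detection reagent added, 30 min RT, then read.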

[8] = Dual reporter qHTS for agonist of Pregnane X Receptor (hPXR) against the NCATS DSHEA and TCM libraries: Fluorescence readout (AID 1920058); settings: PXR dual reporter cells; series mostly up to 40 µM; further: 0% is about no effect
In short: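 HepG2 hPXR-Luc, 2000 cells/well, 5 h attach; cpds ~24 h, 37 °C/5% CO2; CellTiter-Fluor 1 h; fluor. Ex/Em 405/540 nm = viability.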

[9] = target: Nuclear receptor subfamily 1 group I member 2 (Homo sapiens) (UniProt O75469); assay: Dual reporter qHTS for agonist of Pregnane X Receptor (hPXR) against the NCATS DSHEA and TCM libraries: Luminescence readout (AID 1920059); settings: hPXR dual reporter cells, luciferase luminescence agonist; series mostly up to 40 µM; further: 0% is about no effect
Chain of Nuclear receptor subfamily 1 group I member 2 (Homo sapiens) (O75469 whole entry, looked up): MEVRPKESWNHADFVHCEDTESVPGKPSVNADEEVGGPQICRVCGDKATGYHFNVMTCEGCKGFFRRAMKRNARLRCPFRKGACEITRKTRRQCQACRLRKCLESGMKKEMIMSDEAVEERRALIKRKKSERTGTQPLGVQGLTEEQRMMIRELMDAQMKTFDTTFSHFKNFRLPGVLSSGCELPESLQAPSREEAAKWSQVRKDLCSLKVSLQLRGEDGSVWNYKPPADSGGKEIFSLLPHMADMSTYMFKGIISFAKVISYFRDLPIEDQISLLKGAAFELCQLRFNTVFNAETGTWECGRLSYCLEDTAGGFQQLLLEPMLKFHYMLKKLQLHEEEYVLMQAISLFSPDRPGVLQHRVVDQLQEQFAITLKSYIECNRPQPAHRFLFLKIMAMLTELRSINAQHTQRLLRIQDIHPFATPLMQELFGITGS
In short: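 Luminescent PXR reporter read (ONE-Glo) after a CellTiter-Fluor viability read, following 24 h, 37C treatment of HepG2 cells stably carrying hPXR-Luc.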

[10] = target: Nuclear receptor subfamily 1 group I member 2 (Homo sapiens) (UniProt O75469); assay: Dual reporter qHTS for antagonist of Pregnane X Receptor (hPXR) against the NCATS DSHEA and TCM libraries: Luminescence Readout (AID 1920060); settings: hPXR dual reporter cells, luciferase luminescence, antagonist mode; series mostly up to 40 µM;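 further: HepG2 cells carrying hPXR luciferase reporter stimulated with rifampicin at 2 µM; 0% is about no effect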
In short: (§2)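 hPXR-Luc HepG2 cells exposed 24 h at 37 C to compounds with 2 uM rifampicin in antagonist mode; luciferase luminescence measured by ONE-Glo, with CellTiter-Fluor viability read beforehand.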

[11] = Dual reporter qHTS for antagonist of Pregnane X Receptor (hPXR) against the NCATS DSHEA and TCM libraries: Fluorescence Readout (AID 1920061); settings: PXR dual reporter cells, antagonist mode; series mostly up to 40 µM; further: 0% is about no effect
In short: as §2

[12] = target: ATP-dependent 6-phosphofructokinase (Trypanosoma brucei brucei) (UniProt O15648); assay: qHTS Assay to Find Inhibitors of T. brucei phosphofructokinase: hit validation (AID 492961);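 further: luminescence reports ADP formed as PFK phosphorylates fructose-6-phosphate with ATP; on the % scale 0 is the no-effect control and ±100 the full control effect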; settings: T. brucei PFK, ADP-Glo luminescence; series mostly up to 24.3 µM
Chain of ATP-dependent 6-phosphofructokinase (Trypanosoma brucei brucei) (O15648 whole entry, looked up): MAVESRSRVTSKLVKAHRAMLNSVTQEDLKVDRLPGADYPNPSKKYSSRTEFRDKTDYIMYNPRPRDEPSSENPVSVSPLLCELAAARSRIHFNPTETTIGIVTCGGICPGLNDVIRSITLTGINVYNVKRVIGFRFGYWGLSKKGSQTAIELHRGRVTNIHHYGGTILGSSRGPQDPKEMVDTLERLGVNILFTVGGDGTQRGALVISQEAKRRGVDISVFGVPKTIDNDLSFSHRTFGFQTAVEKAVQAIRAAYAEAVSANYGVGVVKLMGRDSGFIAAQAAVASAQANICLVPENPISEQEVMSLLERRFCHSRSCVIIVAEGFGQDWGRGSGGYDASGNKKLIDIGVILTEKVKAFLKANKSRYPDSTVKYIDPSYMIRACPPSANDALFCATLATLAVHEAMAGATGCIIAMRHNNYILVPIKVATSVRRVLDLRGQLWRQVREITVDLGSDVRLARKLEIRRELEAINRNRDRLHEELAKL
In short: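 Measures ADP output of PFK (1.25 nM) at 0.1 mM ATP, 0.5 mM F6P, pH 8.0 TEA buffer with 5 mM MgCl2. No-enzyme wells define full inhibition; uninhibited enzyme wells define zero.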

[13] = target: Luciferin 4-monooxygenase (Photinus pyralis) (UniProt P08659); assay: Biochemical firefly luciferase enzyme assay for NPC (AID 624030);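 further: purified P. pyralis luciferase at 10 nM with luciferin and ATP substrate; 0% = DMSO and -100% = full luciferase inhibition by PTC124 control; nearly all actives have a fitted effect of over 70% in size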; settings: purified P. pyralis luciferase, luminescence, 5 min; series mostly up to 58.6 µM
Chain of Luciferin 4-monooxygenase (Photinus pyralis) (P08659 whole entry, looked up): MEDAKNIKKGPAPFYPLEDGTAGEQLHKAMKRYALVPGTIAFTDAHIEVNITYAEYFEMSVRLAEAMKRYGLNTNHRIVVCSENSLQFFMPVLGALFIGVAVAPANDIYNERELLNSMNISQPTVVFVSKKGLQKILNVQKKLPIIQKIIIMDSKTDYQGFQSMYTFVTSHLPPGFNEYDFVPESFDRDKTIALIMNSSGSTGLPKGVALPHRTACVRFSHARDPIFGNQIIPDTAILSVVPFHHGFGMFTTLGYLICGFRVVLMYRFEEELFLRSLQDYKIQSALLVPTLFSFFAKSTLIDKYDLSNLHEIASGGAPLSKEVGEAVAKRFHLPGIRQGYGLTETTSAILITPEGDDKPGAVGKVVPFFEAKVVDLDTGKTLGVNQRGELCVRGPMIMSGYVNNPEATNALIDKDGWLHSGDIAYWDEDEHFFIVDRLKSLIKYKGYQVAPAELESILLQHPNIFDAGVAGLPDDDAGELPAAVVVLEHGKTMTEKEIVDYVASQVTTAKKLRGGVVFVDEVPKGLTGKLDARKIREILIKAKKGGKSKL
In short: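 Direct inhibition of firefly luciferase enzyme (10 nM final, 50 mM Tris Acetate) assessed by luminescence within 5 minutes. Percent activity scaled between DMSO and PTC124 positive control, with concentration-effect curves classified by fit quality and response.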

[14] = S16 Schwann cell PMP22 intronic element firefly luciferase assay (AID 624032); settings: S16 rat Schwann cells, PMP22 element FLuc, 24 h; series mostly up to 25.7 µM;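 further: plate controls were DMSO for no effect and PTC124 positive control mean for full effect; nearly all actives have a fitted effect of over 30% in size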
In short: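 Luciferase reporter of PMP22 intronic-element expression in stably transfected S16 rat Schwann cells, read by ONE-Glo luminescence after 24 h compound exposure at 37 C. Activity scaled between DMSO (0%) and positive-control PTC124; concentration-effect curves quality-classified.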

[15] = S16 Schwann cell PMP22 intronic element beta-lactamase assay (AID 624044; calls by dose curve;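 further: 0% = DMSO and -100% = potassium clavulanate positive control; nearly all actives have a fitted effect of over 15% in size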); settings: S16 rat Schwann cells, PMP22 element beta-lactamase FRET, 24 h; series mostly up to 17.1 µM
In short: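 Rat S16 Schwann cells with beta-Lac driven by a PMP22 intronic element, compound-treated 24 h at 37 °C. LiveBLAzer FRET B/G read: 460 nm normalized to potassium clavulanate vs DMSO; 535 nm FRET as viability; concentration-effect curves classified.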

CP268 = assay: qHTS profiling for inhibitors of Plasmodium falciparum proliferation (AID 504749);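 further: 0% = DMSO vehicle and full inhibition = artemisinin control; nearly all actives have a fitted effect of over 60% in size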; settings: P. falciparum in erythrocytes, SYBR Green DNA, 72 h; series mostly up to 12.8 µM
In short: (§3)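 Infected RBCs, 0.3% parasitemia/2.5% Hct final; cpd 72 h, 37 C, 5% CO2; lysis buffer with saponin/triton/SYBR Green I, o/n RT dark; FI 485/535; norm. to artemisinin (0.29 uM) and DMSO.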

CP297 = assay: as above; settings: P. falciparum in erythrocytes, SYBR Green DNA, 72 h; series mostly up to 12.8 µM
In short: as §3

DIV14 = assay: as above; settings: P. falciparum in erythrocytes, SYBR Green DNA, 72 h; series mostly up to 12.8 µM
In short: as §3

ICS = assay: as above; settings: P. falciparum in erythrocytes, SYBR Green DNA, 72 h; series mostly up to 12.8 µM
In short: as §3

W2 = assay: as above; settings: P. falciparum in erythrocytes, SYBR Green DNA, 72 h; series mostly up to 12.8 µM
In short: as §3

O=c1ccc2ccc(O)cc2o1
inactive: outcome [1] | outcome [2] | outcome [3] | Potency [4] | outcome [5] | Potency [6] | max response [7] 2.6% | outcome [8] | outcome [9] | outcome [10] | outcome [11]

C[N+](C)(C)CC(O)CC(=O)O (stereo not drawn)
inactive: outcome [12] | outcome [13] | Potency [14] | outcome [15] | Potency (CP268) | Potency (CP297) | Potency (DIV14) | Potency (ICS) | Potency (W2)

CC(C)N1CCN(c2ccc(OC[C@@H]3CO[C@@](Cn4cncn4)(c4ccc(Cl)cc4Cl)O3)cc2)CC1
inactive: outcome [12] | outcome [13] | Potency [14] | outcome [15] | Potency (CP268) | Potency (CP297) | Potency (DIV14) | Potency (ICS) | Potency (W2)

O=C(Cc1cccs1)NC1C(=O)N2C(C(=O)[O-])=C(C[n+]3ccccc3)CSC12 (stereo not drawn)
inactive: outcome [13] | Potency [14] | outcome [15] | Potency (CP268) | Potency (CP297) | Potency (DIV14) | Potency (ICS) | Potency (W2)

O=c1cc(-c2ccc(O)cc2)oc2cc(O[C@H]3OC(CO)C(O)C(O)C3O)cc(O)c12 (stereo partly drawn)
inactive: outcome [1] | outcome [2] | outcome [3] | Potency [4] | outcome [5] | Potency [6] | max response [7] -0.179% | outcome [8] | outcome [9] | outcome [10] | outcome [11]

— PubChem BioAssay (NCATS)
